# From the supplement of paper PMC12632987
# B1: uchl1_2_7551 (protein)
# chain: KSVFVGVLVTIRATDAATGETLVSRRTLIGTESSIKKLAEEVKELVLEFKARTGGPVEVDITVYSSKEEVAKKAKEEFEKLKKELAAEGVTANVNVILSK
# B2: uchl1_2_7546 (protein)
# chain: KTQFVGALVKMEAYDEETGKTYKSTRTLIGTADAIEKMAEEIYELALNFKDTVGVPVKVKVDVVVASEETKKKAEAALKKMKEKLKKEGIEVEVKVTVVE
# B3: uchl1_2_7553 (protein)
# chain: KTKFVGVLVTIRAVNPETGKEYRSRRTLIGTADAIEALAEEVYELVLRFKEATGAPVEVDVRVYVSDEETAERAREAFKKLEERLKAEGVKARVEVTVVK
# B4: uchl1_2_7548 (protein)
# chain: KAEFVGALVTITSTNPETGEVRVARRTLIGLASDIDALMEEIERLVLDFQADTGGATRVRIRIVVSSEEVAERARAAAEEMKARLAAEGIEVEVEIEVVE
# B5: uchl1_2_7552 (protein)
# chain: KTQFVGVLVTITSTNPETGEVKTVRKTLIGTEEGIEAMAKEILEMALEFKEQTKGPVEVKVEVVVSTEETAKKMEEELKKLEEELKKEGIKVEVEVKVVK
# B6: uchl1_2_7545 (protein)
# chain: KTKFVGVLVTLRSYDPETGREYVSRRTLIGTEEAVEAMAEEIAELIRRFHDRTGVPVDVDVTIYSSSKEVAEELKKKLEEEVKKLKAEGIDVTLTVTLKV
# B7: uchl1_2_7547 (protein)
# chain: KTEFVGVLVTITSVNPETGETFVARRTLIGTASSIEAMAKEIKELALAFKADTKGDTTVDVEVVVSSKEVAEKAKKALEELKKELEAEGIKFNYKITVVE
# B8: uchl1_2_7540 (protein)
# chain: KSVFVGVLVTLRSYDEATGKEYVSRRTLIGTEDSIEALAEEVAELIRAFYEQTGVPVQADVTIVSSSREVAERLAEALRAREAELRAEGVDVTLTITVRV
# B9: uchl1_2_7549 (protein)
# chain: EPQFVGVLVTVTSTNPETGKVYKSRRNFIGTADAIPALFKEVLEYVLTFKEANGGKTKVKLEIVVSTKEVAEKAKKEAEKLKKELAKEGIEAEVKITVVE
# B10: uchl1_2_7538 (protein)
# chain: KTRFVGVLVKITAKDEKTGKVYRARRTLIGTASGIPAMAEEVERLVLEFQERTGVPVRVEVHVYASDEETAELARREFERMAERLAEHGIEVTVTVTVVE
# B11: uchl1_2_7550 (protein)
# chain: EPRFVGVLVTVTSTNPETGEVFRSRRNFIGTADAVAAMMAEVEEYVLRFKEVNGGAVAVDLHVVVSTEEDAARARAEAAKLAARLAAEGITATVTVTVVE
# B12: uchl1_2_7542 (protein)
# chain: KPKFIGLKVTLTSYDEKTGKTYKATRTLIGTESGIEAMAKEVGELVRTFYDATGVPVKVDVTIVSSDEEVAKKLEEALRKMEEELKKEGVPVELNIKKEV
# B13: uchl1_2_7539 (protein)
# chain: KTKFVGALVEITAKDEKTGKVYRSRRTLIGTESAIEAMAKEIKELVLNFKEETGVPVEVKVTVYAENKETAEKMKKELEKMAKELAKEGIKVEIEVKLVE
# B14: uchl1_2_7541 (protein)
# chain: KTKFIGVLVTLTSYDAATGRTYRARRTLIGTESGIEAMAAEVAELVRTFHDATGQPVAVDVRIVSSDEAVAEALEAALKAAEAALKAEGVDVTLTITKDV
# B15: uchl1_2_7544 (protein)
# chain: KTKFVGVKVTLTSYDEKTGKEYKSTHTLIGTEEAVEAMAKEIAELIRTFYDATGVPVKVDVTIYSSSEEVAEKLEKELKKEVEKLKKEGIDVTLTITKKV
# B16: uchl1_2_7543 (protein)
# chain: KPVFVGVLLELEARDEATGRVYRARRTLIGTEDGIEAMAEEVRRLVREFWEATGVPVRARVTIVSTREEVAERLRRALEAAHEELRAEGIDVTLEITVRV
# Biological target: UCHL1, P09936
# Test: median log2 fold change of GCK-ALFA target abundance (FLAG IP / Myc IP barcode read proportion) (log2 ratio); each designed protein is fused to an ALFA-tag nanobody in HEK293 cells to bring the named protein to FLAG-tagged glucokinase (GCK); Myc marks an untargeted standard; higher = target protein stabilised (more abundant)
# Conditions: target protein: 3xFLAG-MCP-GCK-ALFA reporter; HEK293 landing pad (RPLP)
# In short: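 The readout is target abundance, the per-binder median log2 ratio of FLAG to Myc barcode read proportions. It came from HEK293 landing-pad cells carrying a recombined ALFA-nanobody-fused binder library, induced with 2 μg mL^−1 doxycycline and transfected with a plasmid for a FLAG-tagged target and a Myc-tagged standard. After 48 h, lysates were immunoprecipitated with anti-FLAG and anti-Myc, and circular RNA barcodes were reverse transcribed, amplified and sequenced. Each barcode needed a proportion of at least 10^−7 in both replicates and each binder at least 3 barcodes per replicate, a pseudocount of 10^−6 was added, and the replicates were pooled.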
# UCHL1, P09936, sequence (P09936 whole entry, looked up, the tested form may be a part): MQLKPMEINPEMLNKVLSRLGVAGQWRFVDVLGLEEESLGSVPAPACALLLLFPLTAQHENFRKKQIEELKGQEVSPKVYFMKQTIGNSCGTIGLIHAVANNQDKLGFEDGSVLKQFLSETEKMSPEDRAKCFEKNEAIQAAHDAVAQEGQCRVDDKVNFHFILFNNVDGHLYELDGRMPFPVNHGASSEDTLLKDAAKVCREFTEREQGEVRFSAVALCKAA
row,Binder,median log2 fold change
1,B1,-0.159
2,B2,-1.13
3,B3,-0.615
4,B4,-0.489
5,B5,0.325
6,B6,0.0138
7,B7,-0.0935
8,B8,-0.377
9,B9,-0.1
10,B10,-0.55
11,B11,-0.0947
12,B12,-0.0683
13,B13,-0.811
14,B14,-0.304
15,B15,-0.358
16,B16,0.327
